Source: PubChem BioAssay (National Center for Advancing Translational Sciences (NCATS))
An excerpt weighted towards active compounds, which were near 5.3% of everything screened.
IMPase inh – cell-permeable inhibitors of inositol monophosphatase (IMPase). P97697. CHO-M1 cells, IP1 accumulation, HTRF TR-FRET ratio. inhibition (IP1 accumulation), % at 46.1 µM. 120,000 tested, under 10 active. AID 901; active = well fitted curve in the direction sought with a large enough effect in the signal ratio, not every such curve was filed as active; inconclusive = small, poorly fitted or top-dose-only effect, or a change in a side signal; inactive = no such curve, though single readings can be large or run the other way; the % refers to the signal ratio;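 also: cells stimulated with carbachol in lithium chloride buffer; higher means more IMPase inhibition seen as more IP1 and lower FRET ratio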
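Seeded CHO-M1 cells were dosed with compound at up to 46 uM, stimulated with carbachol for 30 min, then lysed in IP-One detection reagents. Higher IP1 lowers the TR-FRET signal.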
PNC assembly inh – inhibitors of perinucleolar compartment assembly; PC3M PTB-GFP, PNC prevalence imaging, 16 h; hits give low values; AID 2417; activity change (PNC), negative = inhibition, % at 10 µM; 140,000 compounds, 3.1% hits;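 active = readout at or below -70, meaning at least 70% loss of cells showing the perinucleolar compartment, a nuclear body marking cancer cells; inconclusive = readout between -30 and a set limit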
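Read-out is percentage of cells bearing a perinucleolar compartment, from automated 20x imaging of fixed, Hoechst-stained PC3M PTB-GFP cells. Cells were seeded 4 h, then exposed 16 h to compound (23 nl of library stock) in duplicate plates.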
15-hLO-2 inh – blocks human 15-lipoxygenase 2 activity. O15296. purified 15hLO-2, xylenol orange hydroperoxide absorbance. Potency, µM (titrated, usually from 57.1 µM), actives largely listed as inhibitors. 110,000 compounds, 0.56% hits. AID 881; also: nearly all actives have a fitted effect of over 60% in size
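Purified human 15hLO-2 (50 nM) preincubated 15 min with compound, then 45 uM arachidonic acid for 90 min at RT in 25 mM Hepes pH 7.5, 0.01% Triton X-100. Hydroperoxide detected by Fe-xylenol orange; 573/405 nm absorbance ratio.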
IMPase Li inh – cell-permeable IMPase inhibitors with lithium potentiation. AID 1457. CHO-M1 cells, IP1 TR-FRET (IP-One), carbachol + lithium. Potency, µM (series often up to 59.4 µM), hits mostly inhibitors. 210,000 compounds, 0.35% hits;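 also: IP1 builds up when IMPase is blocked and the TR-FRET signal falls; nearly all actives have a fitted effect of over 50% in size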
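IP1 accumulation measured by competitive TR-FRET in lysed CHO-M1 cells after 30 min compound exposure at 37C, with a small lithium addition to potentiate weak responses. Hill-equation AC50 from ratio and donor-channel data.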
HPGD block – inhibitors of human 15-hydroxyprostaglandin dehydrogenase (HPGD); 150,000 compounds, 4.3% hits; Potency, µM, usual class: inhibitors; purified HPGD, NADH fluorescence kinetic, PGE2 substrate; active = well fitted inhibition curve with a large enough effect, not every such curve was filed as active; inconclusive = small, poorly fitted or top-dose-only effect, or another doubt; inactive = no such curve, though single readings can be large or run the other way
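20 nM HPGD preincubated 15 min at room temperature with compound in 50 mM Tris-HCl pH 8, 0.01% Tween 20. Started with 1 mM NAD+ and 30 uM prostaglandin E2; NADH fluorescence (360/450 nm) read 5 times over 30-s intervals, last minus first.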
ALOX12 inhib – blocks human 12-lipoxygenase activity; 150,000 compounds, 0.12% hits; AID 1452; P18054; Potency, µM (titrated, usually from 57.1 µM), actives largely listed as inhibitors; purified 12-hLO, xylenol orange hydroperoxide absorbance; also: nearly all actives have a fitted effect of over 55% in size
Target sequence (P18054 whole entry, looked up): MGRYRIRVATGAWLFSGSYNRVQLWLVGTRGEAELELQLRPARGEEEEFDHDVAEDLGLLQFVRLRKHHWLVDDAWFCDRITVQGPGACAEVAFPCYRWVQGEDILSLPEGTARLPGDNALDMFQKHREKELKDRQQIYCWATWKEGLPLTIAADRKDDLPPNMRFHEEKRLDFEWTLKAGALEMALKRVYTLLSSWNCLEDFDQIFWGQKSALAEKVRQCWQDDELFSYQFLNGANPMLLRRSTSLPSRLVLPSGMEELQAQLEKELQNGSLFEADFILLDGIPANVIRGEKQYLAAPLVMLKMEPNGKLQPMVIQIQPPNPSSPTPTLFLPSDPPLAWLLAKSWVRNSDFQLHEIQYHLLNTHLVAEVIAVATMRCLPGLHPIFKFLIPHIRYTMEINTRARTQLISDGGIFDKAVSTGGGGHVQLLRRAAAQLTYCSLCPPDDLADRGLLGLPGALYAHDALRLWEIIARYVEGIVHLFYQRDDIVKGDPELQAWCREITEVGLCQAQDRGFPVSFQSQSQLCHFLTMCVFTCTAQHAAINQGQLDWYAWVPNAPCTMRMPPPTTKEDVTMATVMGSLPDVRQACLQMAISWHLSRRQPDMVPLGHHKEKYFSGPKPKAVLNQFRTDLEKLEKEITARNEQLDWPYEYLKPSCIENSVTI
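Hydroperoxide output read as Fe(III)-xylenol orange absorbance, 573-to-405 nm ratio, after 30 min reaction with 40 uM arachidonic acid. Enzyme: 150 nM purified human 12hLO, 15 min compound preincubation; 25 mM Hepes pH 7.0, room temperature.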
Numbers stand for hits; – = inactive; ? = inconclusive; · = no result shown; [ ] = remark or other dose. Unless noted, calls follow the shape of the dose curve; as a rule, active = well fitted curve in the direction sought with a large enough effect; inconclusive = small, poorly fitted or top-dose-only effect, or another doubt; inactive = no such curve, though single readings can be large; an effect the other way counts as inactive or inconclusive.

SMILES	IMPase inh	PNC assembly inh	15-hLO-2 inh	IMPase Li inh	HPGD block	ALOX12 inhib
CC1(CN2CCC(n3c(=O)[nH]c4ccccc43)CC2)OCc2ccccc2-n2cccc21 (stereo not drawn)	·	·	–[0.0915 µM]	–	–	–[0.00818 µM]
COc1ccc(C(=O)Nc2ccc3[nH]c(-c4cccc(OC)c4)cc(=O)c3c2)cc1	·	-119	–[0.0915 µM]	–	–	–[0.00818 µM]
CNC(=O)[C@H]1O[C@@H](n2cnc3c(N)ncnc32)[C@H](O)[C@H]1O	·	·	·	–	–	·
COc1ccc(-c2n[nH]c(=S)n2/N=C/C=C\c2ccccc2OC)cc1	–	–	·	–	0.89µM	–
O=C(O)COCC(=O)Nc1ccc(-n2cnnn2)cc1	·	·	·	–	·	·
Oc1ccc(/C=N/N=C(c2ccccc2)c2ccccc2)c(O)c1O	–	–	·	–	15.8µM	–
Cc1ccc(C(=O)CSc2nn3c(=O)c(C(C)(C)C)nnc3s2)cc1	–	–	–	?	–	–
CCOc1cc(C(=S)N2CCCCC2)ccc1OCC(=O)NCc1ccccc1	–	–	–	–	–	–
COC(=O)Nc1nc(-c2ccccc2)c(C(=O)c2ccccc2)s1	–	-98.1	–	–	–	–
CN(C)S(=O)(=O)c1cccc(C(=O)NCC2CCCO2)c1 (stereo not drawn)	–	–	–	–	–	–
CCOC(=O)C1CCN(C(=O)c2cccc(NS(=O)(=O)c3ccc(F)c(F)c3)c2)CC1	·	·	·	–	·	·
COCCNC(=O)c1ccc2c(c1)nc(C)n2-c1cccc(F)c1	–	?	–	–	7.1µM	–
C=CCN(CC=C)C(=O)C1CCC(C(=O)N(CC=C)CC=C)CC1 (stereo not drawn)	–	-88.5	–	–	–	–
O=C(COC(=O)CNC(=O)C12CC3CC(CC(C3)C1)C2)NC1CCS(=O)(=O)C1 (stereo not drawn)	·	?	·	–	–	–
COc1cc(/C=C(\NC(=O)c2ccccc2)C(=O)NCCO)c([N+](=O)[O-])cc1OC	·	-93	·	–	–	–
O=C(N/N=C/c1cccc(O)c1)c1ccc(COc2cccc3cccnc23)cc1	·	·	·	–	·	·
C[C@@H](Oc1ccc(Oc2cnc3ccc(Cl)cc3n2)cc1)C(=O)O	·	·	·	–	18µM	·
CCN(CC)S(=O)(=O)c1ccc(N2CCN(CCO)CC2)nc1	·	–	·	–	–	–
Cc1occc1C(=O)NCCCCc1ccccc1	–	?	–	–	20µM	–
CCn1cc[n+](C)c1P(c1ccccc1)c1ccccc1	–	–	·	–	25µM	–
CCOC(=O)c1c(NC(=O)/C=C/c2ccc(OCC)c(OC)c2)sc2c1CCC2	–	·	·	·	·	·
CC(C)Cc1cc(C(=O)NCCCN2CCOCC2)no1	·	·	·	–	·	·
O=C(Nc1sc2c(c1C(=O)O)CCC2)c1ccc(F)cc1	·	·	·	–	·	·
CCOc1cc2[nH]c(=S)n(CCCC(=O)NCc3ccco3)c(=O)c2cc1OCC	–	–	–	14.1µM	–	–
C=CCC(C)(O)c1cccs1 (stereo not drawn)	·	·	·	–	–	·
SMILES	IMPase inh	PNC assembly inh	15-hLO-2 inh	IMPase Li inh	HPGD block	ALOX12 inhib
CCNc1ccc(Br)cc(C(=O)/C=C/c2ccc(Cl)cc2Cl)c1=O	–	-100	·	–	22µM	?
Cc1cccc(NS(=O)(=O)c2ccc(NC(=O)CN(c3cc([N+](=O)[O-])ccc3C)S(C)(=O)=O)cc2)c1	·	-113	·	–	–	–
COc1cc2c(cc1OC)C(C1C(=O)CC(C)(C)CC1=O)N(C(=O)CCl)CC2 (stereo not drawn)	·	-80.1	·	–	–	–
COC(=O)/C(=C/c1c[nH]c2ccccc12)[N+](=O)[O-]	–	–	?	·	·	–
Clc1cccc(Nc2c3c(nc4ncnn24)CCC3)c1	–	?	–	–	15.8µM	–
COc1ccc(C(=O)N2CCC3(CC2)CN(c2ncccn2)C3)cc1	·	·	–	–	?	–
Fc1ccc(CSc2nnc(-c3cnccn3)n2Cc2ccco2)cc1	–	–	–	–	–	–
CCOC(=O)c1c(C)c(C(=O)N2CCCCCC2)c(C)n1CC	–	–	–	–	13µM	–
O=c1c(-c2cccs2)nc2cnc(Nc3ccccc3)nc2n1C[C@H]1CCCO1	·	·	–	–	·	·
CCOc1ccc(S(=O)(=O)N2c3ccccc3CC2C)cc1 (stereo not drawn)	–	-103	–	–	–	–
Cc1n[nH]c(C)c1CCC(=O)N/N=C/C=C/c1ccccc1	–	?	·	–	–	–
CCOc1ccc(C2C(C(C)=O)=C(O)C(=O)N2CCc2c[nH]c3ccccc23)cc1 (stereo not drawn)	·	·	·	–	·	·
COC(=O)c1cc(Br)c(=O)n(-c2nccs2)c1	?	–	–	10µM	–	–
CCc1cccc(OCCn2ccnc2)c1	·	-90	·	–	–	–
Cc1ccc(S(C)(=O)=O)cc1S(=O)(=O)Nc1cccc(Cl)c1	·	-112.4	·	–	–	–
O=C(COc1cccc(F)c1)N[C@@H](Cc1ccccc1)c1nc2ccccc2[nH]1	–	–	·	–	–	–
Cc1ccccc1NC(=O)CSc1nnc(Cc2ccccc2)o1	–	-100.0	·	–	–	–
C=C(C)CNC(=S)N1CCNC(=O)C1CC(=O)OC (stereo not drawn)	·	–	·	–	–	–
O=C(N/N=C/c1ccc(N2CCCCC2)o1)c1ccccc1[N+](=O)[O-]	·	–	·	–	10µM	–
Cc1ccc(S(=O)(=O)N2CCC(=O)N(C(COCc3ccccc3)C(C)C)CC2)cc1 (stereo not drawn)	·	–	·	–	–	–
O=C(c1ccccc1)N1CCN(C(=S)NCc2ccco2)CC1	·	·	·	–	·	·
Cc1cc(=O)[nH]c(N=N/C(=N/Nc2ccc(O)cc2)c2ccccc2)n1	–	–	–	–	31.6µM	?
Cc1cc(C)nc(SCCc2cccc[n+]2C)n1	·	·	–[11.4 µM]	–	–	–[11.4 µM]
O=C(CSCc1ccccc1)N1CCN(C(=O)c2ccco2)CC1	–	-100	·	–	–	–
Nc1[nH]nc2c1NN(c1ccc(Cl)cc1Cl)N2	·	–	·	–	–	–
CCOC(=O)c1cc(CC)sc1/N=C/c1c(O)ccc2ccccc12	·	-88.3	·	–	–	–
CN(c1ccccc1)c1nc2ccsc2c(=O)s1	–	–	–	–	28.2µM	–
CC(=O)c1ccc(N2CCN(C(=O)c3ccc(Br)cc3)CC2)c(F)c1	–	?	–	?	28.2µM	–
